Results filed as inconclusive are left out. Activity calls are given as the source filed them. Calls come from the whole dose curve; as a rule, active = well fitted curve in the direction sought with a large enough effect in the repeat runs; inconclusive = weak or mixed curves; inactive = no such curve, though single readings can be large; an effect the other way counts as inactive or inconclusive.
% is set by controls: 0 for no effect and ±100 for the full control effect.

One experiment is described as follows: qHTS RealTime-Glo MT Cell Viability Assay in HEK293 cells - 16 hour (AID 1224872). For activity change, negative = cytotoxicity: top concentration of the series differs between compounds. Note: nearly all actives have a fitted effect of over 50% in size. Note: potency is the fitted concentration of half-maximal effect. The note with it: RealTime-Glo luminescence; series mostly up to 76.8 µM; activity change, negative = cytotoxicity: at the top concentration. In a few lines: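 Cells + reagent dispensed (600 cells/well, HEK293) → 5 h at 37 C/5% CO2 → 23 nL compound in DMSO pinned → 40 h at 37 C → luminescence read at 0, 8, 16, 24, 32, 40 h.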
On the technique in general: In qHTS, concentration-response curves come from the screen itself.
For the compound `C=CCCC`, the “activity change, negative = cytotoxicity” value is -4.03% (inactive).
On the same count and under the same terms, the value for `CC(C)(C)c1ccc(CCC=O)cc1` was 0.283% (inactive); that for `O=C(Nc1ccccc1)c1cc([N+](=O)[O-])ccc1Cl` was -2.54% (inactive); that for `CC(C)=CCC[C@H](C)CCO` was -3.77% (inactive).
The same measure, in the same setting: the value for `CC(=O)Nc1ccn(C2COC(COC(=O)c3ccccc3)O2)c(=O)n1` (stereo not drawn) was -0.559% [at 35.3 µM] (inactive); that for `N#C[C@@H]1CC(F)(F)CN1C(=O)CNC1CC2CCC(C1)N2c1ncccn1` (stereo partly drawn) was 5.91% (inactive); that for `CC(C)=CCCC(C)C=O` (stereo not drawn) was 6.57% (inactive).
On the same count and under the same terms, the value for `C=CC(=O)NC(C)(C)C` was 1.72% (inactive); that for `C1=COCCC1` was 0.436% (inactive); that for `CCOC(OCC)OCC` was 0.818% (inactive).
Consider `[O-][n+]1ccc(Cl)cc1`, for which the “activity change, negative = cytotoxicity” value was 11.4% (inactive).
On the same count and under the same terms, in the case of `CC1(C)C(=O)NC(=O)N1CO` it was 1.25% (inactive); in that of `CCCCCCCCS`, 6.76% (inactive).
Consider `O=C(NC1CCN(CCc2c[nH]c3ccccc23)CC1)c1ccccc1`, for which the Potency was 9.52 µM (active).
On to `CCC(C(=O)O)c1ccc(N2Cc3ccccc3C2=O)cc1` (stereo not drawn), for which the “activity change, negative = cytotoxicity” value was 0.335% [at 35.3 µM] (inactive).
With `Cc1ccccc1CCO`, the “activity change, negative = cytotoxicity” value is -7.22% (inactive).
The same measure, in the same setting: in the case of `O=c1[nH]nc(-c2ccc([N+](=O)[O-])o2)o1` it was 3.79% (inactive); in that of `CCC(=O)O[C@]1(C(=O)COC)[C@@H](C)C[C@H]2[C@@H]3CCC4=CC(=O)C=C[C@]4(C)C3(F)[C@@H](O)C[C@@]21C` (stereo partly drawn), -0.763% [at 35.3 µM] (inactive).
Same read-out and setting: in the case of `O=C(OCCOCCOCCOC(=O)c1ccccc1)c1ccccc1` it was -6.5% (inactive).
Consider `COC(=O)c1cc(Cl)ccc1[N+](=O)[O-]`, for which the “activity change, negative = cytotoxicity” value was 12.7% (inactive).
The same measure, in the same setting: in the case of `Cc1cccc(C)c1NC(=O)CN1CCCC1` it was 2.57% [at 35.3 µM] (inactive); in that of `COC(=O)/C=C/C(C)=C\C=C\C(C)=C\C=C\C=C(C)\C=C\C=C(C)\C=C\C(=O)O`, 13% (inactive).
The same measure, in the same setting: in the case of `CCc1ccc(C(=O)C(C)CN2CCCCC2)cc1` (stereo not drawn) it was 0.135% [at 35.3 µM] (inactive).
The same measure, in the same setting: in the case of `OCCOc1cccc(OCCO)c1` it was 12% (inactive).
Consider `C=CC(C)(O)CC/C=C(/C)CCC=C(C)C` (stereo not drawn), for which the “activity change, negative = cytotoxicity” value is -3.34% (inactive).
The same measure, in the same setting: in the case of `O=C(OC1C[C@H]2CC[C@@H](C1)[N+]21CCCC1)C(O)(c1ccccc1)c1ccccc1` (stereo partly drawn) it was 1.66% [at 35.3 µM] (inactive).
`CC(C)(Cc1c[nH]c2ccccc12)NCC(O)COc1ccccc1C#N` (stereo not drawn): the Potency is 16.9 µM (active).
Take `CNc1ccccc1`: the “activity change, negative = cytotoxicity” value is -3.68% (inactive).
For the compound `CCCCCCC/C=C/C=O`, the “activity change, negative = cytotoxicity” value is -2.07% (inactive).
Still for that read-out and setting: in the case of `NCCOCCOCCN` it was 0.805% (inactive); in that of `FC1(F)C(F)(F)C(F)(F)C2(F)C(F)(C1(F)F)C(F)(F)C(F)(F)C1(F)C(F)(F)C(F)(F)C(F)(F)C(F)(F)C12F` (stereo not drawn), 13.5% (inactive).
For the compound `COc1ccnc2c1CCCCC2S(=O)c1nc2ccccc2[nH]1` (stereo not drawn), the Potency was 9.52 µM (active).
For the compound `CCCCCCCCCCCCCCCCN`, the “activity change, negative = cytotoxicity” value is 0.533% [at 35.3 µM] (inactive).
Regarding `FC(F)(Cl)C(F)(Cl)Cl`, the “activity change, negative = cytotoxicity” value was 7.38% (inactive).
Same read-out and setting: the value for `Cc1cc(C)c(C)c(O)c1` was 8.96% (inactive); that for `CC(=O)c1cccnc1` was 0.721% (inactive).
The same measure, in the same setting: in the case of `Cc1c(Cl)cccc1[N+](=O)[O-]` it was -8.06% (inactive); in that of `CCN(CC)CC(=O)OCC(=O)[C@@]1(O)CC[C@H]2[C@@H]3CCC4=CC(=O)CC[C@]4(C)[C@H]3[C@@H](O)C[C@@]21C`, 3.06% [at 35.3 µM] (inactive).
As for `CCCc1ccc(OC)cc1`, the “activity change, negative = cytotoxicity” value is 8.93% (inactive).

Another experiment can be described thus: qHTS RealTime-Glo MT Cell Viability Assay in HepG2 cells - 8 hour (AID 1224873). Note: nearly all actives have a fitted effect of over 55% in size. As to conditions: RealTime-Glo luminescence; series mostly up to 76.8 µM; viability change, negative = cytotoxic: at the top concentration. In a few lines:
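HepG2 cells mixed with RealTime-Glo MT reagents (NanoLuc plus cell-permeant prosubstrate) were seeded at 600 cells/well, incubated 5 h at 37 C/5% CO2, then pinned with compounds in DMSO; nonlytic luminescence tracked viability during 40 h treatment.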
As to `C=CCCC`, the “viability change, negative = cytotoxic” value was -1.67% (inactive).
Consider `CC(C)(C)c1ccc(CCC=O)cc1`, for which the “viability change, negative = cytotoxic” value was -2.88% (inactive).
Same read-out and setting: the value for `O=C(Nc1ccccc1)c1cc([N+](=O)[O-])ccc1Cl` was -7.34% (inactive).
Same read-out and setting: in the case of `CC(C)=CCC[C@H](C)CCO` it was 0.864% (inactive); in that of `CC(=O)Nc1ccn(C2COC(COC(=O)c3ccccc3)O2)c(=O)n1` (stereo not drawn), -2.67% [at 35.3 µM] (inactive); in that of `N#C[C@@H]1CC(F)(F)CN1C(=O)CNC1CC2CCC(C1)N2c1ncccn1` (stereo partly drawn), 0.123% (inactive).
The same measure, in the same setting: the value for `CC(C)=CCCC(C)C=O` (stereo not drawn) was -4.55% (inactive); that for `C=CC(=O)NC(C)(C)C` was 0.724% (inactive).
Consider `C1=COCCC1`, for which the “viability change, negative = cytotoxic” value was -1.38% (inactive).
The same measure, in the same setting: in the case of `CCOC(OCC)OCC` it was -1.92% (inactive); in that of `[O-][n+]1ccc(Cl)cc1`, 1.35% (inactive).
The same measure, in the same setting: the value for `CC1(C)C(=O)NC(=O)N1CO` was -2.55% (inactive).
For the compound `CCCCCCCCS`, the “viability change, negative = cytotoxic” value is -0.0105% (inactive).
Same read-out and setting: the value for `O=C(NC1CCN(CCc2c[nH]c3ccccc23)CC1)c1ccccc1` was -3.1% [at 35.3 µM] (inactive); that for `CCC(C(=O)O)c1ccc(N2Cc3ccccc3C2=O)cc1` (stereo not drawn) was 1.56% [at 35.3 µM] (inactive); that for `Cc1ccccc1CCO` was 3.93% (inactive).
Still for that read-out and setting: the value for `O=c1[nH]nc(-c2ccc([N+](=O)[O-])o2)o1` was -10.8% (inactive); that for `CCC(=O)O[C@]1(C(=O)COC)[C@@H](C)C[C@H]2[C@@H]3CCC4=CC(=O)C=C[C@]4(C)C3(F)[C@@H](O)C[C@@]21C` (stereo partly drawn) was -7.56% [at 35.3 µM] (inactive); that for `O=C(OCCOCCOCCOC(=O)c1ccccc1)c1ccccc1` was -12.8% (inactive).
Still for that read-out and setting: in the case of `COC(=O)c1cc(Cl)ccc1[N+](=O)[O-]` it was 2.51% (inactive).
Turning to `Cc1cccc(C)c1NC(=O)CN1CCCC1`, the “viability change, negative = cytotoxic” value was -1.92% [at 35.3 µM] (inactive).
The same measure, in the same setting: the value for `COC(=O)/C=C/C(C)=C\C=C\C(C)=C\C=C\C=C(C)\C=C\C=C(C)\C=C\C(=O)O` was -14.4% (inactive); that for `CCc1ccc(C(=O)C(C)CN2CCCCC2)cc1` (stereo not drawn) was -6.05% [at 35.3 µM] (inactive).
The same measure, in the same setting: in the case of `OCCOc1cccc(OCCO)c1` it was 3.44% (inactive); in that of `C=CC(C)(O)CC/C=C(/C)CCC=C(C)C` (stereo not drawn), -6.84% (inactive); in that of `O=C(OC1C[C@H]2CC[C@@H](C1)[N+]21CCCC1)C(O)(c1ccccc1)c1ccccc1` (stereo partly drawn), 6.6% [at 35.3 µM] (inactive).
The same measure, in the same setting: in the case of `CC(C)(Cc1c[nH]c2ccccc12)NCC(O)COc1ccccc1C#N` (stereo not drawn) it was -12.9% [at 35.3 µM] (inactive); in that of `CNc1ccccc1`, 1.47% (inactive); in that of `CCCCCCC/C=C/C=O`, -6.38% (inactive).
As to `NCCOCCOCCN`, the “viability change, negative = cytotoxic” value is 0.319% (inactive).
On the same count and under the same terms, the value for `FC1(F)C(F)(F)C(F)(F)C2(F)C(F)(C1(F)F)C(F)(F)C(F)(F)C1(F)C(F)(F)C(F)(F)C(F)(F)C(F)(F)C12F` (stereo not drawn) was 4.39% (inactive); that for `COc1ccnc2c1CCCCC2S(=O)c1nc2ccccc2[nH]1` (stereo not drawn) was -5.55% [at 35.3 µM] (inactive).
Same read-out and setting: the value for `CCCCCCCCCCCCCCCCN` was 9.18% [at 35.3 µM] (inactive); that for `FC(F)(Cl)C(F)(Cl)Cl` was 5.2% (inactive).
For the compound `Cc1cc(C)c(C)c(O)c1`, the “viability change, negative = cytotoxic” value is -7.47% (inactive).
Same read-out and setting: the value for `CC(=O)c1cccnc1` was 0.43% (inactive); that for `Cc1c(Cl)cccc1[N+](=O)[O-]` was 0.0758% (inactive).
Consider `CCN(CC)CC(=O)OCC(=O)[C@@]1(O)CC[C@H]2[C@@H]3CCC4=CC(=O)CC[C@]4(C)[C@H]3[C@@H](O)C[C@@]21C`, for which the “viability change, negative = cytotoxic” value is 1.33% [at 35.3 µM] (inactive).
Same read-out and setting: in the case of `CCCc1ccc(OC)cc1` it was 3.99% (inactive).

These data come from PubChem BioAssay (Tox21).
